From PubChem BioAssay (EPA / NIEHS)
Results filed as inconclusive are left out. Activity calls are given as the source filed them. The calls were made as follows, unless noted: active = hit-call score of the fitted dose curve at least 0.9, where 1 is the maximum; inconclusive = response in the unintended direction; inactive = score below 0.9.

Molecular target: human Retinoid X Receptor beta (RXRb), RXRB (gene 6257) (UniProt P28702)
Experiment: ATG_RXRb_TRANS: Attagene TRANS-FACTORIAL HepG2 Assay for human Retinoid X Receptor beta (RXRb) (AID 2283013)
Details: not given
Method in brief: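 After a 24 h incubation with test chemical, transfected HepG2 cells carrying NR-Gal4 fusions and GAL4-UAS reporter transcription units yield RNA whose reporter cDNA is FAM-labelled, HpaI-cut and sized by capillary electrophoresis; increases over DMSO are scored.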

Sequence of E-selectin (Homo sapiens) (P16581 whole entry, looked up): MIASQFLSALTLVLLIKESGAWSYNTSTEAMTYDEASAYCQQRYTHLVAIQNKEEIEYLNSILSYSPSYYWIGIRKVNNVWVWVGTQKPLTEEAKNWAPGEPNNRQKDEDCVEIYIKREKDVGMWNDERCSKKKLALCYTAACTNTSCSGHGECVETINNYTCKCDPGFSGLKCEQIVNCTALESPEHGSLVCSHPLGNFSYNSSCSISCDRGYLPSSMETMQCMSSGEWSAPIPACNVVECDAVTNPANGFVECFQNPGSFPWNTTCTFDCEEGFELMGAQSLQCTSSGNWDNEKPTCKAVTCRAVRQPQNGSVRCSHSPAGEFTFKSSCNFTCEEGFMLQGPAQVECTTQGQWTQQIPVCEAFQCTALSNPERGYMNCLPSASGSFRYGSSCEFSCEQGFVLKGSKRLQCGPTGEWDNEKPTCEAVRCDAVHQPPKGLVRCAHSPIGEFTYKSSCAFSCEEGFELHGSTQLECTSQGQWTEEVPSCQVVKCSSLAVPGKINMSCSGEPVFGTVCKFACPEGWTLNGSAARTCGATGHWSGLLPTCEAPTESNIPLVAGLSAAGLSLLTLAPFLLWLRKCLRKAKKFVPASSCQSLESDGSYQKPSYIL
Sequence of human Retinoid X Receptor beta (RXRb), RXRB (gene 6257) (P28702 whole entry, looked up): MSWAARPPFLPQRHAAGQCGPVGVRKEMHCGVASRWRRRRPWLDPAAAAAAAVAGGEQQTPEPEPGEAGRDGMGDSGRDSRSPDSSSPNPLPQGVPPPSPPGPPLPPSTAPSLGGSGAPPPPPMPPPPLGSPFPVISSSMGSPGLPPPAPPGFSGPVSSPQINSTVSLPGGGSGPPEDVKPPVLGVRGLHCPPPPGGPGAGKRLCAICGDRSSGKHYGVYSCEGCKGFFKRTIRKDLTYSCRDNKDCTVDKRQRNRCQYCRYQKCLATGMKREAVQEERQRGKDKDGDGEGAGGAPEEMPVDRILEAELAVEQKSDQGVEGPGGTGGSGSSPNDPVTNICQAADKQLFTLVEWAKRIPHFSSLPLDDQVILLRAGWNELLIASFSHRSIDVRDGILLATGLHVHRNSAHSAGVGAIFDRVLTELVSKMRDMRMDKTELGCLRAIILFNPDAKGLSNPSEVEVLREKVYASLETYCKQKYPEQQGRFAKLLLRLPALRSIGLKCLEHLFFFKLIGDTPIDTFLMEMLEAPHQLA

SMILES	outcome
CCCCC/C=C\CCC=O	inactive
CCCOCCOCCOCCO	inactive
CC(C)=CCC/C(C)=C\C#N	inactive
C=C(C)C(=O)OCCOc1ccccc1	inactive
O=C(c1ccccc1)C1CCC1	inactive

Molecular target: human Thyroid Receptor alpha (THRa1), THRA (gene 7067) (UniProt P10827)
Sequence (P10827 whole entry, looked up): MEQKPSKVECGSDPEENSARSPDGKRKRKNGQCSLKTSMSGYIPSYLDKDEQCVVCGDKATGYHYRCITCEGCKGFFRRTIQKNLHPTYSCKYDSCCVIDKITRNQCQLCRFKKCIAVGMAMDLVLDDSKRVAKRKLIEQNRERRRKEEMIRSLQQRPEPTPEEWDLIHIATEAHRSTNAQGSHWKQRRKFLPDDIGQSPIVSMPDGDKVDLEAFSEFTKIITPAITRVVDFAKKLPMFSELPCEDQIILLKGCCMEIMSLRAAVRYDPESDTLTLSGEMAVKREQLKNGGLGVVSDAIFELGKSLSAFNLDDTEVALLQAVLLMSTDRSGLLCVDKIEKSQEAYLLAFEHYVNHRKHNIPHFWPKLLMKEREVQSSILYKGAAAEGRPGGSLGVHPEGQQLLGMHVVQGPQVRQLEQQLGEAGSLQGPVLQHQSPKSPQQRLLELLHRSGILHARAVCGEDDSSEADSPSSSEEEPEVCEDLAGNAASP
Experiment: ATG_THRa1_TRANS: Attagene TRANS-FACTORIAL HepG2 Assay for human Thyroid Receptor alpha (THRa1) (AID 2283014)
Details: not given
Method in brief: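 HepG2 cells transiently transfected with chimeric NR-Gal4 and GAL4-UAS reporter units, dosed 24 h. Reporter mRNA quantified by RT-PCR, fluorescent labeling, HpaI digestion and capillary electrophoresis; gain-of-signal fit versus DMSO.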

SMILES	outcome
CCN(CC)c1ccc(C(=O)c2ccccc2C(=O)O)c(O)c1	inactive
CC=C1CC2C=CC1C2 (stereo not given)	inactive
CC(C)COC(=O)C=Cc1ccccc1	inactive
CC(C)=CCC[C@H](C)CCO	inactive
O=C(O)Cc1c(Cl)ccc(Cl)c1Cl	inactive
C/C=C\C/C=C/CCCCCCCCOC(C)=O	inactive
CCCCCCCC[N+](C)(CCCCCCCC)CCCCCCCC	inactive
[Cl][In]([Cl])[Cl]	inactive
Cc1ccccc1C	inactive
CCCCCCOC(=O)C(C)CC (stereo not given)	inactive
Cc1oncc1C(=O)Nc1ccc(C(F)(F)F)cc1	inactive
C=C[Si](C)(C)O[Si](C)(C)C=C	inactive
N[C@H]1C(O)O[C@H](CO)[C@H](O)[C@@H]1O (stereo not given in full)	inactive
CO[Si](CCC1CCC2OC2C1)(OC)OC (stereo not given)	inactive
Cn1c([N+](=O)[O-])cnc1COC(N)=O	inactive
CC1=NN(c2cc(S(=O)(=O)O)ccc2Cl)C(=O)C1N=Nc1ccccc1 (stereo not given)	inactive
c1ccc(-c2ccccn2)nc1	inactive
C=CC(=O)OCCC(=O)O	inactive
NC(=O)OCC(COC(N)=O)c1ccccc1	inactive
CCO[Si](CCCN=C=O)(OCC)OCC	inactive
O=c1[nH]c(=O)c2[nH]c(=O)[nH]c2[nH]1	inactive
COC(=O)C1=C(C)NC(C)=C(C(=O)OCC(C)C)C1c1ccccc1[N+](=O)[O-] (stereo not given)	inactive
COc1ccc(NC(C)=O)cc1N	inactive
O=c1cc[nH]c(=S)[nH]1	inactive
N=c1ccn2c(n1)O[C@H]1[C@H](O)[C@@H](CO)O[C@H]12	inactive
CC(=O)OCCC1CCCCC1	inactive
C=COCCCC	inactive
CCN(CCC#N)c1ccc(N=Nc2c(Cl)cc([N+](=O)[O-])cc2Cl)cc1	inactive
O=CC1CC1	inactive
COC(=O)c1ccc2cc(C(=O)OC)ccc2c1	inactive

Read-out: E-selectin (Homo sapiens) (UniProt P16581)
Experiment: BSK_3C_Eselectin: BioMAP Diversity Plus: 3C Assay for Eselectin Biomarker Activity (AID 2283015; active = hit-call score of the fitted dose curve at least 0.9, where 1 is the maximum; inactive = score below 0.9;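 as to outcome: cell surface E-selectin protein quantified by ELISA 24 h after dosing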)
Details: primary human endothelial cells (HUVEC); actives raise or lower the signal
Method in brief: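 Primary human umbilical vein endothelial cells (3C system), read 24 h after compound addition; E-selectin measured by ELISA. Bidirectional curve fitting against DMSO baseline; cytotoxicity by parallel SRB total-protein staining.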

SMILES	AC50	outcome
C/C=C\C/C=C/CCCCCCCCOC(C)=O	19.6 µM (active)	
c1ccc(-c2ccccn2)nc1		inactive
CCO[Si](CCCN=C=O)(OCC)OCC		inactive

Read-out: Interleukin-1 alpha (IL1a), IL1A (gene 3552)
Experiment: BSK_BE3C_IL1a: BioMAP Diversity Plus: BE3C Assay for Interleukin-1 alpha (IL1a) Biomarker Activity (AID 2283016; active = hit-call score of the fitted dose curve at least 0.9, where 1 is the maximum; inactive = score below 0.9)
Details: primary human bronchial epithelial cells; actives raise or lower the signal
Method in brief: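 Measured in human lung primary bronchial epithelial cells: IL-1a by ELISA at 24 h after dosing, with bidirectional fitting against DMSO.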

SMILES	AC50	outcome
C/C=C\C/C=C/CCCCCCCCOC(C)=O	12.1 µM (active)	
c1ccc(-c2ccccn2)nc1		inactive
CCO[Si](CCCN=C=O)(OCC)OCC		inactive

Read-out: Monocyte Chemoattractant Protein-1 (MCP1), CCL2 (gene 6347)
Experiment: BSK_3C_MCP1: BioMAP Diversity Plus: 3C Assay for Monocyte Chemoattractant Protein-1 (MCP1) Biomarker Activity (AID 2283017; active = hit-call score of the fitted dose curve at least 0.9, where 1 is the maximum; inactive = score below 0.9)
Details: primary human endothelial cells (HUVEC); actives raise or lower the signal
Method in brief: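 Human umbilical vein endothelial cells (3C system) exposed to chemicals for 24 h; MCP-1 quantified by ELISA against the DMSO baseline with bidirectional fitting, and parallel SRB staining used to assess cytotoxicity.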

SMILES	outcome
C/C=C\C/C=C/CCCCCCCCOC(C)=O	inactive
c1ccc(-c2ccccn2)nc1	inactive
CCO[Si](CCCN=C=O)(OCC)OCC	inactive

Read-out: Monocyte Chemoattractant Protein-1 (MCP1), CCL2 (gene 6347)
Experiment: BSK_4H_MCP1: BioMAP Diversity Plus: 4H Assay for Monocyte Chemoattractant Protein-1 (MCP1) Biomarker Activity (AID 2283018; active = hit-call score of the fitted dose curve at least 0.9, where 1 is the maximum; inactive = score below 0.9)
Details: primary human endothelial cells (HUVEC); actives raise or lower the signal
Method in brief: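 Primary human umbilical vein endothelium is exposed to chemical for 24 h before MCP-1 is assayed by ELISA. Concentration-response fitted bidirectionally relative to DMSO.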

SMILES	outcome	AC50
C/C=C\C/C=C/CCCCCCCCOC(C)=O	inactive	
c1ccc(-c2ccccn2)nc1		20 µM (active)
CCO[Si](CCCN=C=O)(OCC)OCC	inactive	

Read-out: Human Leukocyte Antigen - DR isotype (HLADR), HLA-DRA (gene 3122)
Experiment: BSK_3C_HLADR: BioMAP Diversity Plus: 3C Assay for Human Leukocyte Antigen - DR isotype (HLADR) Biomarker Activity (AID 2283019; active = hit-call score of the fitted dose curve at least 0.9, where 1 is the maximum; inactive = score below 0.9;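 as to outcome: ELISA of cell-surface HLA-DR on HUVEC 24 h after dosing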)
Details: primary human endothelial cells (HUVEC); actives raise or lower the signal
Method in brief: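 HUVEC monoculture, HLA-DR measured by ELISA 24 h after chemical dosing. Fitted bidirectionally against DMSO baseline; parallel SRB staining assessed cytotoxicity, with 3C proliferation read by SRB at 48 h.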

SMILES	AC50	outcome
C/C=C\C/C=C/CCCCCCCCOC(C)=O	27 µM (active)	
c1ccc(-c2ccccn2)nc1		inactive
CCO[Si](CCCN=C=O)(OCC)OCC		inactive

Read-out: Interleukin-8 (IL8), CXCL8 (gene 3576)
Experiment: BSK_3C_IL8: BioMAP Diversity Plus: 3C Assay for Interleukin-8 (IL8) Biomarker Activity (AID 2283020; active = hit-call score of the fitted dose curve at least 0.9, where 1 is the maximum; inactive = score below 0.9)
Details: primary human endothelial cells (HUVEC); actives raise or lower the signal
Method in brief: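 Using DMSO-treated wells as the baseline, bidirectional curve fitting was applied to ELISA-measured IL-8 from human umbilical vein endothelial cultures sampled 24 h after compound addition.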

SMILES	outcome
C/C=C\C/C=C/CCCCCCCCOC(C)=O	inactive
c1ccc(-c2ccccn2)nc1	inactive
CCO[Si](CCCN=C=O)(OCC)OCC	inactive

Read-out: Monokine induced gamma interferon (MIG), CXCL9 (gene 4283)
Experiment: BSK_3C_MIG: BioMAP Diversity Plus: 3C Assay for Monokine induced gamma interferon (MIG) Biomarker Activity (AID 2283021; active = hit-call score of the fitted dose curve at least 0.9, where 1 is the maximum; inactive = score below 0.9)
Details: primary human endothelial cells (HUVEC); actives raise or lower the signal
Method in brief: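 ELISA-measured MIG in dosed HUVEC 3C cultures at 24 h, analysed by bidirectional fitting with DMSO defining baseline activity.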

SMILES	outcome
C/C=C\C/C=C/CCCCCCCCOC(C)=O	inactive
c1ccc(-c2ccccn2)nc1	inactive
CCO[Si](CCCN=C=O)(OCC)OCC	inactive

Molecular target: human Vitamin D Receptor (VDR), VDR (gene 7421) (UniProt P11473)
Sequence (P11473 whole entry, looked up): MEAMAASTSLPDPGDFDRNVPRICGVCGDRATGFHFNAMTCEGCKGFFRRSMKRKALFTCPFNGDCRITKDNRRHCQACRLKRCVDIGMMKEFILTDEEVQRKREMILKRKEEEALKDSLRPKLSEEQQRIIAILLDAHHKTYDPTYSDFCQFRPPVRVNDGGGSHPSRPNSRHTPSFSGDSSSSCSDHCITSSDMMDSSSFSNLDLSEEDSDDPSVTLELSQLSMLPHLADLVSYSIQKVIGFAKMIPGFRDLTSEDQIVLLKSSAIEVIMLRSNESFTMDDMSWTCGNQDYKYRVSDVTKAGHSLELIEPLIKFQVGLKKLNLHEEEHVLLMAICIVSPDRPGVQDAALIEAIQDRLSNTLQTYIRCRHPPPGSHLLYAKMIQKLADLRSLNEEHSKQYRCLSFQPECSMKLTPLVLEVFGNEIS
Experiment: ATG_VDR_TRANS: Attagene TRANS-FACTORIAL HepG2 Assay for human Vitamin D Receptor (VDR) (AID 2283022)
Details: not given
Method in brief: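 HepG2 cells were transiently transfected with GAL4-UAS reporter units and a chimeric VDR-Gal4 construct, then dosed for 24 hours. Reporter mRNA was quantified by RT-PCR, fluorescent labeling, HpaI digestion and capillary electrophoresis; gain of signal analysed vs DMSO.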

SMILES	outcome
CCCCC/C=C\CCC=O	inactive
C/C=C\C/C=C/CCCCCCCCOC(C)=O	inactive
CCCOCCOCCOCCO	inactive
CC(C)=CCC/C(C)=C\C#N	inactive
c1ccc(-c2ccccn2)nc1	inactive
CCO[Si](CCCN=C=O)(OCC)OCC	inactive
C=C(C)C(=O)OCCOc1ccccc1	inactive
O=C(c1ccccc1)C1CCC1	inactive

Read-out: not listed separately
Experiment: BSK_3C_SRB: Viability Assessment in the BioMAP Diversity Plus: 3C Assay (AID 2283023; active = hit-call score of the fitted dose curve at least 0.9, where 1 is the maximum; inactive = score below 0.9;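 also: fitted both ways against DMSO so a hit may be signal rise or drop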)
Details: primary human endothelial cells (HUVEC)
Method in brief: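 Human umbilical vein endothelial cells in the 3C system, treated 24 h. Total protein measured by 0.1% sulforhodamine B staining after 10% TCA fixation, read at 560 nm; bidirectional fit versus DMSO.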

SMILES	outcome
C/C=C\C/C=C/CCCCCCCCOC(C)=O	inactive
c1ccc(-c2ccccn2)nc1	inactive
CCO[Si](CCCN=C=O)(OCC)OCC	inactive

Read-out: Matrix Metallopeptidase 1 (MMP1), MMP1 (gene 4312)
Experiment: BSK_BE3C_MMP1: BioMAP Diversity Plus: BE3C Assay for Matrix Metallopeptidase 1 (MMP1) Biomarker Activity (AID 2283024; active = hit-call score of the fitted dose curve at least 0.9, where 1 is the maximum; inactive = score below 0.9)
Details: primary human bronchial epithelial cells; actives raise or lower the signal
Method in brief: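 In this multiplexed primary-cell system, human bronchial epithelium received chemicals for 24 h before an ELISA for MMP1. Values reflect bidirectional fits normalised to the DMSO baseline.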

SMILES	outcome
C/C=C\C/C=C/CCCCCCCCOC(C)=O	inactive
c1ccc(-c2ccccn2)nc1	inactive
CCO[Si](CCCN=C=O)(OCC)OCC	inactive

Read-out: not listed separately
Experiment: BSK_3C_Vis: BioMAP Diversity Plus: 3C Assay for Morphology Visualization (AID 2283025; active = hit-call score of the fitted dose curve at least 0.9, where 1 is the maximum; inactive = score below 0.9;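 also: fitted both ways so gain or loss versus DMSO counts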)
Details: primary human endothelial cells (HUVEC)
Method in brief: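 Light-microscopy morphology readout, 24 h exposure, human primary umbilical vein endothelium; analysed relative to DMSO with bidirectional fitting.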

SMILES	outcome
C/C=C\C/C=C/CCCCCCCCOC(C)=O	inactive
c1ccc(-c2ccccn2)nc1	inactive
CCO[Si](CCCN=C=O)(OCC)OCC	inactive

Read-out: Pselectin, SELP (gene 6403)
Experiment: BSK_4H_Pselectin: BioMAP Diversity Plus: 4H Assay for Pselectin Biomarker Activity (AID 2283026; active = hit-call score of the fitted dose curve at least 0.9, where 1 is the maximum; inactive = score below 0.9)
Details: primary human endothelial cells (HUVEC); actives raise or lower the signal
Method in brief: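 Bidirectional fits against DMSO gave the endpoint. Cells: primary human umbilical vein endothelium, chemical-treated for 24 h before ELISA detection of P-selectin.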

SMILES	AC50	outcome
C/C=C\C/C=C/CCCCCCCCOC(C)=O	20 µM (active)	
c1ccc(-c2ccccn2)nc1		inactive
CCO[Si](CCCN=C=O)(OCC)OCC		inactive

Read-out: not listed separately
Experiment: BSK_BE3C_SRB: Viability Assessment in the BioMAP Diversity Plus: BE3C Assay (AID 2283028; active = hit-call score of the fitted dose curve at least 0.9, where 1 is the maximum; inactive = score below 0.9)
Details: primary human bronchial epithelial cells
Method in brief: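 Human bronchial epithelial primary cells in confluent culture, 24 h after chemical dosing; total protein by 0.1% SRB staining after 10% TCA fixation, read at 560 nm. Bidirectional fitting versus DMSO baseline.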

SMILES	outcome
C/C=C\C/C=C/CCCCCCCCOC(C)=O	inactive
c1ccc(-c2ccccn2)nc1	inactive
CCO[Si](CCCN=C=O)(OCC)OCC	inactive

Read-out: Thrombomodulin, THBD (gene 7056)
Experiment: BSK_3C_Thrombomodulin: BioMAP Diversity Plus: 3C Assay for Thrombomodulin Biomarker Activity (AID 2283029; active = hit-call score of the fitted dose curve at least 0.9, where 1 is the maximum; inactive = score below 0.9)
Details: primary human endothelial cells (HUVEC); actives raise or lower the signal
Method in brief: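 In a multiplexed primary-cell system, human umbilical vein endothelium received chemical and was assayed 24 h later for thrombomodulin by ELISA. Parallel cultures were SRB-stained (0.1% SRB after 10% TCA fixation, read at 560 nm) to flag cytotoxicity.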

SMILES	outcome
C/C=C\C/C=C/CCCCCCCCOC(C)=O	inactive
c1ccc(-c2ccccn2)nc1	inactive
CCO[Si](CCCN=C=O)(OCC)OCC	inactive

Read-out: Vascular endothelial growth factor receptor 2 (Homo sapiens) (UniProt P35968)
Experiment: BSK_4H_VEGFRII: BioMAP Diversity Plus: 4H Assay for Vascular endothelial growth factor receptor 2 (VEGFR2) Biomarker Activity (AID 2283031; active = hit-call score of the fitted dose curve at least 0.9, where 1 is the maximum; inactive = score below 0.9)
Details: primary human endothelial cells (HUVEC); actives raise or lower the signal
Method in brief: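 Primary human umbilical vein endothelial cells (4H system), 24 h exposure; cell-surface VEGFR2 measured by ELISA. Bidirectional fitting versus DMSO; cytotoxicity checked in parallel by SRB total-protein staining.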

SMILES	outcome
C/C=C\C/C=C/CCCCCCCCOC(C)=O	inactive
c1ccc(-c2ccccn2)nc1	inactive
CCO[Si](CCCN=C=O)(OCC)OCC	inactive
